Sampled rows, rich in hits. Any-hit rate of the full collection: about 1.2%.
Mtb bLac sens = beta-lactam sensitization of Mtb H37Rv | M. tuberculosis H37Rv growth with meropenem, percent inhibition | inhibition, % at 25 µM | 330,000 tested, 0.27% active | AID 434955; call rule not given here;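 note: growth measured after seven days incubation then overnight dye step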
Mtb UGM inh = inhibitors of M. tuberculosis UDP-galactopyranose mutase. P9WIQ1. purified UGM, fluorescence polarization probe displacement. inhibition, % at 10 µM. 320,000 tested, 0.06% active; in the data active = inhibition above about 10%, passing the limit was not always enough; inconclusive = no clear call, values can overlap the other calls
Rv3671c protease = Rv3671c (M. tuberculosis) protease inhibition; P9WHR9; inhibition, % at 5.96 µM; 320,000 tested, 0.048% active; in the data active = inhibition above about 38%;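 note: extracellular domain of Rv3671c used as enzyme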
Target sequence (P9WHR9 whole entry, looked up, the tested form may be a part): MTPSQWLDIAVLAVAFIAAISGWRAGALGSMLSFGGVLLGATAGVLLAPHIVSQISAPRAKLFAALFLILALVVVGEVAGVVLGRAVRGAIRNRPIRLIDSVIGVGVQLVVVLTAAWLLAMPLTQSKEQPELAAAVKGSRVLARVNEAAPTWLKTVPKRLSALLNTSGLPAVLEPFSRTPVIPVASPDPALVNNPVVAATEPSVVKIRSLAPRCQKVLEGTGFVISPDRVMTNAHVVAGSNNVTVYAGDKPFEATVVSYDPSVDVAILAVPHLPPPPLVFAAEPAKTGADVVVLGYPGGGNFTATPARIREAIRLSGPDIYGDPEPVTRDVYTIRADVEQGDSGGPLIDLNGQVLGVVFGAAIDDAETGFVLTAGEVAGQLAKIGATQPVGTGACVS
RecA intein inh = inhibitors of M. tuberculosis RecA intein splicing | 290,000 tested, 0.75% active | cell-free RecA intein splicing, fluorescence | P9WHJ3 | AID 2221 | inhibition, % (concentration not given with the values); in the data active = inhibition above about 30%; inconclusive = no clear call, values can overlap the other calls
CCHF vOTU inh-1 = CCHFV vOTU protease inhibition | inhibition, % at 11.5 µM | 370,000 tested, 0.55% active | Pep-AMC fluorescence | AID 651958
CCHF vOTU inh-2 = CCHFV vOTU protease inhibition, confirmation; Recombinant CCHFV vOTU, Pep-AMC fluorescence; inhibition, % at 11.5 µM; 1,900 tested, 17% active; shares compounds with CCHF vOTU inh-1
Numbers stand for hits. Cut-off read from the data, not from the text of the source, unless noted: active = inhibition above about 30%; inactive = the rest.

For CC(=O)N1CCc2cc(S(=O)(=O)NCCC(=O)NCc3ccc(Cl)cc3)ccc21 the results were CCHF vOTU inh-1 inactive.
Screening Cc1ccc([C@H]2C(C(=O)O)=CC[C@@H](c3ccc(C(C)C)cc3)N2S(=O)(=O)c2ccc(C)cc2)cc1 returned Mtb bLac sens inactive, Mtb UGM inh inactive, Rv3671c protease inactive, CCHF vOTU inh-1 38 and CCHF vOTU inh-2 inactive.
`CCOC(=O)COc1ccc(C(c2c(C)[nH][nH]c2=O)c2c(C)[nH][nH]c2=O)cc1` gave Mtb bLac sens inactive, Mtb UGM inh inactive, Rv3671c protease inactive, RecA intein inh inactive and CCHF vOTU inh-1 inactive.
For CC(C)(C)OC[C@H](NC(=O)c1[nH]cnc1C(=O)Nc1ccccc1F)C(=O)OC(C)(C)C the results were CCHF vOTU inh-1 35 and CCHF vOTU inh-2 inactive.
For CC(=O)Nc1cccc(C)c1 the results were Mtb bLac sens inactive, Mtb UGM inh inactive, Rv3671c protease inactive and CCHF vOTU inh-1 inactive.
Screening CCc1ccc2c(CN3CCN(S(=O)(=O)c4cccs4)CC3)cc(=O)oc2c1 returned Mtb bLac sens inactive, Mtb UGM inh inactive, Rv3671c protease inactive, RecA intein inh inactive, CCHF vOTU inh-1 35 and CCHF vOTU inh-2 inactive.
Screening COc1ccc(CCNC(=O)CSc2nc(N)c(C#N)c(-c3cccs3)c2C#N)cc1OC returned Mtb bLac sens inactive, Mtb UGM inh inactive, Rv3671c protease inactive, RecA intein inh inactive, CCHF vOTU inh-1 32 and CCHF vOTU inh-2 inactive.
O=C1NC[C@H](Cc2ccccc2)N(C[C@H]2CCCN2C[C@H](Cc2ccccc2)N2C[C@H](Cc3ccccc3)N(CC3CCCCC3)C(=O)C2=O)C1=O was read as CCHF vOTU inh-1 inactive.
Screening Clc1ccc(C(c2ccc(Cl)cc2)n2cc[n+](CC(OCc3ccc(Cl)cc3Cl)c3ccc(Cl)cc3Cl)c2)cc1 (stereo unspecified) returned Mtb bLac sens inactive, Mtb UGM inh inactive, Rv3671c protease inactive, CCHF vOTU inh-1 41 and CCHF vOTU inh-2 inactive.
Screening CN(C)c1ccc(-c2nc3ncc(Cl)cc3[nH]2)cc1 returned CCHF vOTU inh-1 inactive.
Screening CCn1c(=O)n(CC(=O)N2CCCC2)c(=O)c2ccccc21 returned CCHF vOTU inh-1 inactive.
Screening Cc1cccc(OCC(=O)Nc2cc(Cl)ccc2-n2cncn2)c1C returned Mtb bLac sens inactive, Mtb UGM inh inactive, Rv3671c protease inactive, RecA intein inh inactive and CCHF vOTU inh-1 inactive.
`CC(=O)Nc1ccc2c3c(cccc13)CC2` gave Mtb bLac sens inactive, Mtb UGM inh inactive, Rv3671c protease inactive, RecA intein inh inactive and CCHF vOTU inh-1 inactive.
`OC(CNCc1cccs1)c1ccccc1` (stereo unspecified) gave Mtb bLac sens inactive, Mtb UGM inh inactive, Rv3671c protease inactive and RecA intein inh inactive.
Screening C=CCCC[C@H]1OC(=O)[C@H](C)NC(=O)[C@H](C(C)C)NC(=O)[C@@H]2CCCN2C(=O)[C@H](Cc2ccccc2)OC(=O)[C@@H](C(C)C)N(C)C(=O)[C@H](C(C)C)NC(=O)C1(C)C returned CCHF vOTU inh-1 30 and CCHF vOTU inh-2 inactive.
`CCC(=Nc1ccc(N)cc1)C1=C(O)C(C(=O)OC)C(C)(C)CC1=O` (stereo unspecified) gave Mtb bLac sens inactive, Mtb UGM inh inactive, Rv3671c protease inactive, RecA intein inh inactive, CCHF vOTU inh-1 105 and CCHF vOTU inh-2 inactive.
`Clc1ccccc1N=Nc1ccccn1` gave CCHF vOTU inh-1 84 and CCHF vOTU inh-2 inactive.
Screening CCCCCCCCN1C(=O)[C@@H](CC(=O)N2CCN(C(=O)c3ccco3)CC2)C[C@@]2(C(=O)OC)C1=C[C@H](C(C)C)O[C@@H]2C1CC1 returned CCHF vOTU inh-1 32 and CCHF vOTU inh-2 inactive.
`O=C(/C=C/c1ccc([N+](=O)[O-])s1)N1CCCCC1` gave Mtb bLac sens inactive, Mtb UGM inh inactive, Rv3671c protease inactive, RecA intein inh inactive, CCHF vOTU inh-1 32.2 and CCHF vOTU inh-2 32.0.
`COC(=O)C1CN(C2CCCC2)CCS(=O)(=O)N1Cc1ccc(Cl)cc1` (stereo unspecified) gave CCHF vOTU inh-1 inactive.
`COc1ccc(/C=N/Nc2nnc(C)n2N)cc1OC` gave Mtb bLac sens inactive, Mtb UGM inh inactive, Rv3671c protease inactive, RecA intein inh inactive, CCHF vOTU inh-1 91.2 and CCHF vOTU inh-2 inactive.
Screening CCC(=O)N(CCC(c1ccccc1)c1ccco1)Cc1cccs1 (stereo unspecified) returned Mtb bLac sens inactive, Mtb UGM inh inactive, Rv3671c protease inactive, RecA intein inh inactive, CCHF vOTU inh-1 34 and CCHF vOTU inh-2 inactive.
Cc1cccc(Nc2nc(N)c([N+](=O)[O-])c(N3CCN(C)CC3)n2)c1 was read as Mtb bLac sens inactive, Mtb UGM inh inactive, Rv3671c protease inactive, RecA intein inh inactive and CCHF vOTU inh-1 inactive.
`CC(=O)Nc1c([N+](=O)[O-])cc2c3c(cccc13)CC2` gave CCHF vOTU inh-1 33.4 and CCHF vOTU inh-2 inactive.
For O=C(Nc1cccc(Cl)c1)Nc1cnccn1 the results were Mtb bLac sens inactive, Mtb UGM inh inactive, Rv3671c protease inactive, RecA intein inh inactive and CCHF vOTU inh-1 inactive.
`OCCCN1CCC2(CCC(c3ccccc3)CC2)C1` (stereo unspecified) gave CCHF vOTU inh-1 inactive.
Screening O=C1Nc2ccccc2Nc2ccc([N+](=O)[O-])cc21 returned Mtb bLac sens inconclusive, Mtb UGM inh inactive, Rv3671c protease inactive, RecA intein inh inactive, CCHF vOTU inh-1 38 and CCHF vOTU inh-2 inactive.
CSC1=NSC2=NC(=O)/C(=C\c3coc4ccccc4c3=O)C(=N)N12 was read as Mtb bLac sens inactive, Mtb UGM inh inactive, Rv3671c protease inactive and CCHF vOTU inh-1 inactive.
For Cc1ccc(S(=O)(=O)N2[C@@H](c3ccccc3)C(C(=O)O)=CC[C@H]2c2ccc(C(C)C)cc2)cc1 the results were Mtb bLac sens inactive, Mtb UGM inh inactive, Rv3671c protease inactive, CCHF vOTU inh-1 30 and CCHF vOTU inh-2 inactive.
For Cc1cccc(NC(=O)Nc2c(-c3ccc(C(F)(F)F)cc3)nc3ncccn23)c1 the results were CCHF vOTU inh-1 inactive.
O=c1c2cc3cccnc3nc2ncn1Cc1cccs1 was read as CCHF vOTU inh-1 inactive.
Screening C=CCNC(=O)c1cccc2c1C(=O)c1ccc(N3CCOCC3)cc1S2(=O)=O returned Mtb bLac sens inactive, Mtb UGM inh inactive, Rv3671c protease inactive, CCHF vOTU inh-1 31 and CCHF vOTU inh-2 inactive.
For COC(=O)CSc1[nH]c2ccc(Br)cc2c1[N+](=O)[O-] the results were Mtb bLac sens inactive, Mtb UGM inh inactive, Rv3671c protease inactive, RecA intein inh inactive, CCHF vOTU inh-1 33 and CCHF vOTU inh-2 inactive.
Screening COC(=O)[C@]12C[C@H](CC(=O)N3CCN(C(=O)c4ccco4)CC3)C(=O)N(Cc3ccco3)C1=C[C@H](C(C)C)O[C@@H]2C1CC1 returned CCHF vOTU inh-1 inactive.
Screening CCc1[nH]nc2c1C1(CCN(C(=O)OCc3ccccc3)CC1)C(C#N)=C(N)O2 returned Mtb bLac sens inactive, Mtb UGM inh inactive, Rv3671c protease inactive, RecA intein inh inactive and CCHF vOTU inh-1 inactive.
O=C(COC(=O)c1ccc([N+](=O)[O-])s1)Nc1cccc(S(=O)(=O)NC2=NCCCCC2)c1 was read as Mtb bLac sens inactive, Mtb UGM inh inactive, Rv3671c protease inactive, RecA intein inh inactive, CCHF vOTU inh-1 57.7 and CCHF vOTU inh-2 35.3.
